The nature of assay [1]: NS1 protein of Zika virus - qHTS assay to identify small molecule inhibitors in human HEK 293 cells (AID 1347053). Note: nearly all actives have a fitted effect of over 55% in size. The method in brief: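 Readout was TR-FRET using paired anti-NS1 antibodies after 24 h infection of HEK 293 cells with ZIKV MR766 (MOI = 0.5). Compound preceded virus by 1 h; reduced signal reflects lower NS1 expression.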
In general terms: qHTS replaces the single test concentration by a dilution series.

Assay [2] in a line: qHTS of pediatric cancer cell lines to identify multiple opportunities for drug repurposing: Primary screen for TC32 cells (AID 1347089). Note: nearly all actives have a fitted effect of over 60% in size. Put shortly:
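In the primary qHTS, MIPE compounds were tested at 11 concentrations (0.78 nM to 46 µM) and NPC compounds at 8 (0.59 nM to 46 µM) on TC32 cells for 48 h. CellTiter-Glo luminescence gave viability.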

Assay [3] can be described thus: qHTS of pediatric cancer cell lines to identify multiple opportunities for drug repurposing: Primary screen for DAOY cells (AID 1347090). Note: nearly all actives have a fitted effect of over 55% in size. Put shortly: (§1)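 Viability measured as metabolically active cells via CellTiter-Glo luminescence following 48 hours of compound exposure, 11-point dilutions in confirmatory testing. 500-1,000 cells/well plated 5 hours before dosing; controls were DMSO and 2.3 µM bortezomib.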

Assay [4] can be described thus: qHTS of pediatric cancer cell lines to identify multiple opportunities for drug repurposing: Primary screen for SJ-GBM2 cells (AID 1347091). The method in brief: as §1
A short description of assay [5]: qHTS of pediatric cancer cell lines to identify multiple opportunities for drug repurposing: Primary screen for A673 cells (AID 1347092). Note: nearly all actives have a fitted effect of over 45% in size. Put shortly: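 48 h compound exposure, A673, 500-1,000 cells/well, 37 degrees C/5% CO2. MIPE: 11-point, 0.78 nM-46 µM; NPC: 8-point, 0.59 nM-46 µM (final). Readout CellTiter-Glo luminescence after 15 min RT.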
Assay [6] is described as follows: qHTS of pediatric cancer cell lines to identify multiple opportunities for drug repurposing: Primary screen for SK-N-MC cells (AID 1347093). The method in brief: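 Metabolically active cells were quantified by ATP-dependent luminescence (CellTiter-Glo, 15 min at room temperature) following 48 h treatment. Cells had been plated at 500-1,000 per well and settled for 5 h beforehand.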

Records with an inconclusive call do not appear. Active and inactive are the calls of the source. Calls come from the whole dose curve; as a rule, active = well fitted curve in the direction sought with a large enough effect; inconclusive = small, poorly fitted or top-dose-only effect, or another doubt; inactive = no such curve, though single readings can be large; an effect the other way counts as inactive or inconclusive.
Potency is the fitted concentration of half-maximal effect.

With `Oc1cc(-c2nc(-c3ccccc3)[nH]c2-c2ccncc2)ccc1Cl`, the Potency in assay [1] was 37.2 µM (active); in assay [3], 5.9 µM (active); in assay [4] it was 4.69 µM (active); in assay [5], 1.48 µM (active); in assay [6], 0.662 µM (active). Besides, the Potency result in assay [2] is “inactive”.
Turning to `N[C@H]1CN(c2c(F)cc3c(=O)c(C(=O)O)cn(C4C[C@@H]4F)c3c2Cl)CC12CC2` (stereo not given in full), the Potency result in assay [1], in assay [2], in assay [3], in assay [4], in assay [5] and in assay [6] was “inactive” in each case.
With `COc1cccc2c1C(=O)c1c(O)c3c(c(O)c1C2=O)C[C@@](O)(C(=O)CO)C[C@@H]3O[C@H]1C[C@H](N)[C@@H](O)[C@H](C)O1`, the Potency in assay [1] is 0.296 µM (active); in assay [2], 0.658 µM (active); in assay [3], 1.87 µM (active); in assay [4] it was 0.264 µM (active); in assay [5], 0.372 µM (active); in assay [6], 0.235 µM (active).
`C[C@H](CCC(=O)O)[C@H]1CC[C@H]2[C@@H]3[C@H](O)C[C@@H]4C[C@H](O)CC[C@]4(C)[C@@H]3CC[C@]12C`: the Potency entry in assay [1], in assay [2], in assay [3], in assay [4], in assay [5] and in assay [6] was “inactive” throughout.
For the compound `CN1[C@H]2CC(OC(=O)[C@@H](CO)c3ccccc3)C[C@H]1[C@H]1O[C@H]12` (stereo not given in full), the Potency result in assay [1], in assay [2], in assay [3], in assay [4], in assay [5] and in assay [6] was “inactive” each time.
With `C[C@H](NCc1ccc2c(c1)nc(NC(=O)c1ccc(-c3cn[nH]c3)s1)n2CCc1ccccc1)C(C)(C)C`, the Potency in assay [1] was 8.33 µM (active); in assay [2] it was 9.3 µM (active); in assay [3] it was 2.96 µM (active); in assay [4] it was 1.05 µM (active); in assay [5] it was 0.743 µM (active); in assay [6], 1.66 µM (active).
As to `C[C@]12CC[C@@H]3c4ccc(O)cc4CC[C@H]3[C@H]1CC[C@H]2O`, the Potency result in assay [1] and in assay [2] was “inactive” in each case. The Potency in assay [3] was 18.7 µM (active); in assay [4], 16.6 µM (active); in assay [5], 2.96 µM (active); in assay [6], 10.5 µM (active).
With `OCc1ccccc1O[C@@H]1O[C@H](CO)[C@H](O)[C@H](O)[C@H]1O`, the Potency entry in assay [1], in assay [2], in assay [3], in assay [4], in assay [5] and in assay [6] was “inactive” throughout.
As to `O=C1c2c(O)cccc2[C@@H]([C@@H]2O[C@H](CO)[C@@H](O)[C@H](O)[C@H]2O)c2cc(CO)cc(O)c21`, the Potency entry in assay [1], in assay [2], in assay [3], in assay [4] and in assay [5] was “inactive” throughout. For the same compound, the Potency in assay [6] is 11.8 µM (active).
On to `CN(N=O)C(=O)N[C@H]1C(O)OC(CO)[C@@H](O)[C@H]1O` (stereo not given in full), for which the Potency result in assay [1], in assay [2], in assay [3], in assay [4], in assay [5] and in assay [6] was “inactive” in each case.
For `O=S(=O)(O)CCSSCCS(=O)(=O)O`, the Potency result in assay [1], in assay [2], in assay [3], in assay [4] and in assay [5] was “inactive” throughout. Moreover, the Potency in assay [6] is 10.5 µM (active).
For the compound `CC(C)C[C@H](NC(=O)CNC(=O)c1cc(Cl)ccc1Cl)B1OC(=O)CC(CC(=O)O)(C(=O)O)O1` (stereo not given in full), the Potency is 0.209 µM (active) in assay [1]; 2.94 µM (active) in assay [2]; 0.148 µM (active) in assay [3]; 0.148 µM (active) in assay [4]; 0.0118 µM (active) in assay [5]; 0.0833 µM (active) in assay [6].
In the case of `CCc1c(O)cc(O)c(C(=O)c2ccc(OCCN3CCOCC3)c(OC)c2)c1CC(=O)N(CCOC)CCOC`, the Potency result in assay [1] is “inactive”. Moreover, the Potency in assay [2] was 2.94 µM (active); in assay [3] it was 14.8 µM (active); in assay [4], 1.18 µM (active); in assay [5] it was 0.935 µM (active); in assay [6], 0.526 µM (active).
For `C[C@H]1O[C@H](O[C@H]2[C@H](O)[C@@H](O)[C@@H](O[C@H]3[C@H](O)[C@@H](O)C(O)O[C@H]3CO)O[C@H]2CO)[C@H](O)[C@@H](O)[C@H]1N[C@H]1C=C(CO)[C@@H](O)[C@H](O)[C@@H]1O` (stereo not given in full), the Potency entry in assay [1], in assay [2] and in assay [3] was “inactive” each time. Besides, the results for the Potency in assay [4], in assay [5] and in assay [6] were 4.69 µM (active), 0.187 µM (active) and 33.2 µM (active), respectively.
On to `COc1cccc2c1C(=O)c1c(O)c3c(c(O)c1C2=O)C[C@@](O)(C(=O)CO)C[C@H]3O[C@H]1C[C@H](N)[C@H](O)[C@H](C)O1`, for which the Potency in assay [1] was 0.332 µM (active); in assay [2], 0.93 µM (active); in assay [3], 0.935 µM (active); in assay [4], 0.0526 µM (active); in assay [5], 0.235 µM (active); in assay [6] it was 0.105 µM (active).
On to `CO[C@@H]1[C@@H](O)[C@H](O)[C@@H](n2c3c(Cl)cccc3c3c4c(c5c6cccc(Cl)c6[nH]c5c32)C(=O)NC4=O)O[C@@H]1CO`, for which the Potency in assay [1] was 0.118 µM (active); in assay [2] it was 0.294 µM (active); in assay [3] it was 0.469 µM (active); in assay [4], 0.166 µM (active); in assay [5], 0.235 µM (active); in assay [6], 0.0662 µM (active).
In the case of `CN(C)c1ccc(C(=O)NCCCCCCC(=O)NO)cc1`, the Potency result in assay [1] was “inactive”. Also, the Potency in assay [2] was 2.62 µM (active); in assay [3] it was 2.35 µM (active); in assay [4], 0.743 µM (active); in assay [5], 1.18 µM (active); in assay [6], 0.332 µM (active).
For the compound `COc1cc(C=CC(=O)CC(=O)C=Cc2ccc(O)c(OC)c2)ccc1O`, the Potency in assay [1] was 19.1 µM (active); in assay [2] it was 33.9 µM (active); in assay [3], 21.5 µM (active); in assay [4], 30.3 µM (active); in assay [5], 6.79 µM (active); in assay [6], 5.4 µM (active).
With `C=CC(=O)N1CCc2ccc(-n3c(=O)ccc4cnc5ccc(-c6cnn(C)c6)cc5c43)cc21`, the Potency in assay [1] was 2.96 µM (active); in assay [2], 9.3 µM (active); in assay [3], 5.9 µM (active); in assay [4], 5.9 µM (active); in assay [5] it was 5.9 µM (active); in assay [6] it was 1.48 µM (active).
For the compound `Cc1cc(C(=O)NOCCO)c(Nc2ccc(I)cc2F)n(C)c1=O`, the Potency result in assay [1], in assay [2], in assay [3] and in assay [4] was “inactive” throughout. Moreover, in assay [6], the Potency was 0.662 µM (active).
For `Cc1cc(-c2nnc3n2CCCCC3)c(C)n1-c1ccccc1`, the Potency entry in assay [1], in assay [2], in assay [3], in assay [5] and in assay [6] was “inactive” in each case.
For the compound `CCCCCCCCCCCCCCCC(=O)OC[C@@H](NC(=O)C(Cl)Cl)[C@H](O)c1ccc([N+](=O)[O-])cc1`, the Potency entry in assay [1], in assay [2], in assay [3], in assay [4], in assay [5] and in assay [6] was “inactive” each time.
